Only a selection was taken, and the strongest signals are over-represented in it overall.
Legend:
Test in all cases: glycan array binding signal (z-score within array); higher = stronger binding
Conditions in all cases: glycan notation: IUPAC condensed, linker removed
[1] = molecular target: Glc(a1-6)Glc(a1-6)Glc(a1-6)Glc
Outline: (§1)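 From the Consortium for Functional Glycomics database, 3228 arrays were curated, keeping only those whose protein sequence was available. Binding is given as a within-array Z-score averaged across arrays sharing a protein sequence and across linkers. Negative Z-scores can be read as non-binding.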

[2] = molecular target: Glc(b1-4)Glc(b1-4)Glc(b1-4)Glc(b1-4)Glc(b1-4)Glc(b1-4)Glc(b1-4)Glc(b1-4)Glc
Outline: as §1

[3] = molecular target: Glc(b1-4)Glc(b1-4)Glc(b1-4)Glc(b1-4)Glc(b1-4)Glc(b1-4)Glc(b1-4)Glc(b1-4)Glc(b1-4)Glc
Outline: as §1

[4] = molecular target: Glc(b1-4)Glc(b1-4)Glc(b1-4)Glc(b1-4)Glc(b1-4)Glc(b1-4)Glc(b1-4)Glc(b1-4)Glc(b1-4)Glc(b1-4)Glc
Outline: as §1

[5] = molecular target: Glc(b1-4)Glc(b1-4)Glc(b1-4)Glc(b1-4)Glc(b1-4)Glc(b1-4)Glc(b1-4)Glc(b1-4)Glc(b1-4)Glc(b1-4)Glc(b1-4)Glc
Outline: as §1

[6] = molecular target: Glc(b1-4)Glc(b1-4)Glc(b1-4)Glc(b1-4)Glc(b1-4)Glc(b1-4)Glc(b1-4)Glc(b1-4)Glc(b1-4)Glc(b1-4)Glc(b1-4)Glc(b1-4)Glc
Outline: as §1

GlcA(b1-3)Gal = molecular target: GlcA(b1-3)Gal
Outline: as §1

[7] = molecular target: GlcA3S(b1-3)Gal(b1-4)GlcNAc(b1-2)Man
Outline: as §1

[8] = molecular target: GlcNAc(b1-2)Gal(b1-3)GalNAc
Outline: as §1

[9] = molecular target: GlcNAc(b1-2)Man(a1-3)[GlcNAc(b1-2)Man(a1-6)]Man(b1-4)GlcNAc(b1-4)GlcNAc
Outline: as §1

[10] = molecular target: GlcNAc(b1-3)Gal(b1-4)GlcNAc(b1-2)Man(a1-3)[GlcNAc(b1-3)Gal(b1-4)GlcNAc(b1-2)Man(a1-6)]Man(b1-4)GlcNAc(b1-4)GlcNAc
Outline: as §1

[11] = molecular target: GlcNAc(b1-3)Gal(b1-4)GlcNAc(b1-2)Man(a1-3)[GlcNAc(b1-3)Gal(b1-4)GlcNAc(b1-2)Man(a1-6)]Man(b1-4)GlcNAc(b1-4)[Fuc(a1-6)]GlcNAc
Outline: as §1

[12] = molecular target: GlcNAc(b1-3)Gal(b1-4)GlcNAc(b1-3)Gal(b1-4)GlcNAc(b1-3)Gal(b1-4)GlcNAc(b1-3)Gal(b1-4)GlcNAc(b1-2)[GlcNAc(b1-3)Gal(b1-4)GlcNAc(b1-3)Gal(b1-4)GlcNAc(b1-3)Gal(b1-4)GlcNAc(b1-3)Gal(b1-4)GlcNAc(b1-6)]Man(a1-6)[GlcNAc(b1-3)Gal(b1-4)GlcNAc(b1-3)Gal(b1-4)GlcNAc(b1-3)Gal(b1-4)GlcNAc(b1-3)Gal(b1-4)GlcNAc(b1-2)Man(a1-3)]Man(b1-4)GlcNAc(b1-4)[Fuc(a1-6)]GlcNAc
Outline: as §1

[13] = molecular target: GlcNAc(b1-3)Gal(b1-4)GlcNAc(b1-6)[Gal(b1-3)]GalNAc
Outline: as §1

[14] = molecular target: GlcNAc(b1-3)[GlcNAc(b1-6)]Gal
Outline: as §1

[15] = molecular target: GlcNAc(b1-3)[GlcNAc(b1-6)]Gal(b1-4)GlcNAc(b1-3)[GlcNAc(b1-6)]Gal(b1-4)GlcNAc(b1-3)Gal(b1-4)Glc
Outline: as §1

GlcNAc(b1-4)GlcNAc = molecular target: GlcNAc(b1-4)GlcNAc
Outline: as §1

[16] = molecular target: GlcNAc(b1-4)GlcNAc(b1-4)GlcNAc(b1-4)GlcNAc
Outline: as §1

[17] = molecular target: HexA(a1-3)GalNAc4S(b1-4)GlcA(b1-3)GalNAc4S(b1-4)GlcA(b1-3)GalNAc4S(b1-4)GlcA(b1-3)GalNAc4S(b1-4)GlcA(b1-3)GalNAc4S(b1-4)GlcA(b1-3)GalNAc4S(b1-4)GlcA(b1-3)GalNAc4S
Outline: as §1

[18] = molecular target: Man(a1-2)Man(a1-6)[Man(a1-3)]Man(a1-6)[Man(a1-2)Man(a1-2)Man(a1-3)]Man(b1-4)GlcNAc(b1-4)GlcNAc
Outline: as §1

Neu5Ac(a2-3)Gal = molecular target: Neu5Ac(a2-3)Gal
Outline: as §1

[19] = molecular target: Neu5Ac(a2-3)Gal(b1-3)GalNAc(b1-3)Gal(a1-4)Gal(b1-4)Glc
Outline: as §1

[20] = molecular target: Neu5Ac(a2-3)Gal(b1-3)GlcNAc(b1-2)Man(a1-3)[Neu5Ac(a2-3)Gal(b1-3)GlcNAc(b1-2)Man(a1-6)]Man(b1-4)GlcNAc(b1-4)GlcNAc
Outline: as §1

[21] = molecular target: Neu5Ac(a2-3)Gal(b1-3)[Neu5Ac(a2-3)Gal(b1-4)]GlcNAc
Outline: as §1

[22] = molecular target: Neu5Ac(a2-3)Gal(b1-3)[Neu5Ac(a2-6)]GalNAc
Outline: as §1

[23] = molecular target: Neu5Ac(a2-3)Gal(b1-4)GlcNAc(b1-2)Man(a1-3)[Neu5Ac(a2-3)Gal(b1-4)GlcNAc(b1-2)Man(a1-6)]Man(b1-4)GlcNAc(b1-4)GlcNAc
Outline: as §1

[24] = molecular target: Neu5Ac(a2-3)Gal(b1-4)GlcNAc(b1-2)Man(a1-3)[Neu5Ac(a2-3)Gal(b1-4)GlcNAc(b1-2)Man(a1-6)]Man(b1-4)GlcNAc(b1-4)[Fuc(a1-6)]GlcNAc
Outline: as §1

[25] = molecular target: Neu5Ac(a2-3)Gal(b1-4)[Fuc(a1-3)]GlcNAc6S
Outline: as §1

[26] = molecular target: Neu5Ac(a2-3)Gal(b1-4)[Qui(a1-3)]GlcNAc(b1-3)Gal
Outline: as §1

[27] = molecular target: Neu5Ac(a2-3)GalNBz(b1-4)GlcNAc
Outline: as §1

[28] = molecular target: Neu5Ac(a2-3)[GalNAc(b1-4)]Gal(b1-3)GalNAc(b1-4)[Neu5Ac(a2-3)]Gal(b1-4)Glc
Outline: as §1

[29] = molecular target: Neu5Ac(a2-3)[GalNAc(b1-4)]Gal(b1-4)GlcNAc
Outline: as §1

[30] = molecular target: Neu5Ac(a2-6)Gal(b1-4)GlcNAc(b1-2)Man(a1-3)[Neu5Ac(a2-6)Gal(b1-4)GlcNAc(b1-2)Man(a1-6)]Man(b1-4)GlcNAc(b1-4)[Fuc(a1-6)]GlcNAc
Outline: as §1

[31] = molecular target: Neu5Ac(a2-6)Gal(b1-4)GlcNAc(b1-3)[Neu5Ac(a2-6)Gal(b1-4)GlcNAc(b1-6)]Gal(b1-4)Glc
Outline: as §1

Neu5Ac(b2-3)Gal(b1-4)Glc = molecular target: Neu5Ac(b2-3)Gal(b1-4)Glc
Outline: as §1

[32] = molecular target: Neu5Ac9Ac(a2-3)Gal(b1-4)GlcNAc
Outline: as §1

[33] = molecular target: Neu5Ac9Ac(a2-3)Gal(b1-4)[Fuc(a1-3)]GlcNAc
Outline: as §1

Neu5Gc(a2-6)GalNAc = molecular target: Neu5Gc(a2-6)GalNAc
Outline: as §1

[34] = molecular target: Xyl(b1-4)Xyl(b1-4)Xyl(b1-4)Xyl(b1-4)Xyl(b1-4)Xyl
Outline: as §1

B1: PNA (Arachis hypogaea), P02872 (protein)
chain: MKPFCVFLTFFLLLAASSKKVDSAETVSFNFNSFSEGNPAINFQGDVTVLSNGNIQLTNLNKVNSVGRVLYAMPVRIWSSATGNVASFLTSFSFEMKDIKDYDPADGIIFFIAPEDTQIPAGSIGGGTLGVSDTKGAGHFVGVEFDTYSNSEYNDPPTDHVGIDVNSVDSVKTVPWNSVSGAVVKVTVIYDSSTKTLSVAVTNDNGDITTIAQVVDLKAKLPERVKFGFSASGSLGGRQIHLIRSWSFTSTLITTTRRSIDNNEKKIMNMASA
With B1 the “glycan array binding signal (z-score)” value [1] was -0.136, the “glycan array binding signal (z-score)” value [2] was 0.924 and the “glycan array binding signal (z-score)” value [3] was 1.4. The “glycan array binding signal (z-score)” value [4] was 2.88, the “glycan array binding signal (z-score)” value [5] was 1.98 and the “glycan array binding signal (z-score)” value [6] was 2.23. The “glycan array binding signal (z-score)” value (GlcA(b1-3)Gal) was -0.167, the “glycan array binding signal (z-score)” value [7] was -0.368 and the “glycan array binding signal (z-score)” value [8] was -0.177. For the same binder, the “glycan array binding signal (z-score)” value [9] was -0.143, the “glycan array binding signal (z-score)” value [10] was 0.227 and the “glycan array binding signal (z-score)” value [11] was 0.22. The “glycan array binding signal (z-score)” value [12] was 1.96, the “glycan array binding signal (z-score)” value [13] was 5.04 and the “glycan array binding signal (z-score)” value [14] was -0.195. For the same binder, the “glycan array binding signal (z-score)” value [15] was 2.02, the “glycan array binding signal (z-score)” value (GlcNAc(b1-4)GlcNAc) was -0.113 and the “glycan array binding signal (z-score)” value [16] was -0.195. For the same binder, the “glycan array binding signal (z-score)” value [17] was -0.195, the “glycan array binding signal (z-score)” value [18] was -0.178 and the “glycan array binding signal (z-score)” value (Neu5Ac(a2-3)Gal) was -0.171. The “glycan array binding signal (z-score)” value [19] was -0.112, the “glycan array binding signal (z-score)” value [20] was -0.061 and the “glycan array binding signal (z-score)” value [21] was -0.21. For the same binder, the “glycan array binding signal (z-score)” value [22] was -0.176, the “glycan array binding signal (z-score)” value [23] was -0.148 and the “glycan array binding signal (z-score)” value [24] was -0.306. The “glycan array binding signal (z-score)” value [25] was -0.225, the “glycan array binding signal (z-score)” value [26] was -0.195 and the “glycan array binding signal (z-score)” value [27] was -0.195. The “glycan array binding signal (z-score)” value [28] was -0.195, the “glycan array binding signal (z-score)” value [29] was -0.138 and the “glycan array binding signal (z-score)” value [30] was -0.21. For the same binder, the “glycan array binding signal (z-score)” value [31] was -0.195, the “glycan array binding signal (z-score)” value (Neu5Ac(b2-3)Gal(b1-4)Glc) was -0.195 and the “glycan array binding signal (z-score)” value [32] was -0.073. For the same binder, the “glycan array binding signal (z-score)” value [33] was -0.195, the “glycan array binding signal (z-score)” value (Neu5Gc(a2-6)GalNAc) was -0.162 and the “glycan array binding signal (z-score)” value [34] was -0.195.
